In the OligoGym collection:

biological target: SLC25A25; assay: pooled miR-30 sensor sort-seq; sequence = guide strand; conditions: shRNA
Also: reference of the scale not given here.

Sequence	sensor-assay potency score (higher = more potent)
TTGAGCGTCTCGTAGACTGCAA	0.033
TCCACTGTGAACTCATCCGGGA	-0.99
TTCTCGTAGACCACGTAGCTGA	-0.478
AAATTCTTCAAAGTCTAGCTGC	0.318
TAGACTGCAAGGTCGATGCCGG	-0.614
TGCATGAGCACCTTGAGCCTGT	-0.00686
TTCCAGTCGATGGTCATCGTGC	-0.398
TATCTTGACTCCCAAGTCCCGC	-1.03
TAGTCTCTCCACTCGTTCCAGT	-0.705
TTAAATGACAACTTCTAACGTC	0.538

biological target: SLC25A30; assay: as above; conditions: shRNA

Sequence	sensor-assay potency score (higher = more potent)
TTCAATGAATAGTCGCTTCAAG	-0.455
TAAATGTTCATGAAGTTGCCTA	-0.274
TTGCTTTGCGCTTGCATCCGAA	-1.2
TAAGTGCCTATCTTGATGGTGC	0.212
TGTCTGTAACAAGCAATCCAGG	-1.42
TATCATTCCTCCTTGAATGGTG	-0.0231
TAGAGTTTCATCTTCTGGGCGT	0.316
TTATCGGTAGAGTTTCATCTTC	-0.374
TGTAGCCAGAACATCTGCCATC	-1.32
TATCGGTAGAGTTTCATCTTCT	0.16
TTATAGAGAGCAAAAAACCCTT	-0.63

biological target: SLC25A38; assay: as above; conditions: shRNA

Sequence	sensor-assay potency score (higher = more potent)
TATGAATTGATGACTCCTCTTT	0.416
ATAGGTGACATACAGACCCCTG	-0.876
TTTGATAACATCCGCAGGTTGA	-0.428
TAGGACTTCATCTTACTGCAGA	-0.516
ATGAGTTTTGATAACATCCGCA	0.0272
TTGATGACTCCTCTTTTGGAGA	-1.04
TATATTTTTGGTCTGGTTGTAA	0.16
AAGAGTACAGCCAACATCCCAA	-0.0219
TGAGTTTTGATAACATCCGCAG	-0.615
TATGAGTTTTGATAACATCCGC	-0.0581
TTGAAAATAAGTGTCACTGCTT	0.827
TAACATAAGCGTTTCCACCGTG	0.26

biological target: SLC25A3; assay: as above; conditions: shRNA

Sequence	sensor-assay potency score (higher = more potent)
TAAGTGTAACTGAGAATCCGTT	-0.605
TTTAAATCCAAGTCTCTTGAGG	-0.533
TATGGTATCTGTCTCATCCAGA	0.075
TTGTACAGTGCTTCAACAGTAC	0.043
TTCACAACTGTACTCTTCCACG	-0.783
TAAATCTGAAACTCTTGCCTTA	0.121
TTTTCTTTATTCAACACAGATA	-1.15
